In ChEMBL document CHEMBL3433997, “St. Jude Leishmania screening dataset” (2016) one finds inhibition data, which are given here for 12 compounds.

Type in all cases: functional
Experiment [1] deals with Solute carrier family 2, facilitated glucose transporter member 1 (Homo sapiens) (UniProt P11166). Kind of experiment: ST_JUDE_LEISH: Cytotoxicity at 2uM final concentration against transgenic Leishmania Mexicana promastigotes LmGLUT1 that are glucose transport deficient and complemented with the human glucose transporter GLUT1. Activity is measured by DNA content using SYBR green in vitro.

Experiment [2] addresses Hexose transporter 1 (Plasmodium falciparum) (UniProt O97467). Description: ST_JUDE_LEISH: Cytotoxicity at 2uM final concentration against transgenic Leishmania Mexicana promastigotes LmPfHT that are glucose transport deficient and complemented with the Plasmodium falciparum hexose transporter. Activity is measured by DNA content using SYBR green in vitro.
The target of experiment [3] is Glucose transporter (Leishmania mexicana) (UniProt O61059). Kind of experiment: ST_JUDE_LEISH: Cytotoxicity at 2uM final concentration against transgenic Leishmania Mexicana promastigotes LmGT2 that are glucose transport deficient and complemented with the L. Mexicana glucose transporter 2. Activity is measured by DNA content using SYBR green in vitro.

Chain of Solute carrier family 2, facilitated glucose transporter member 1 (Homo sapiens) (P11166 whole entry): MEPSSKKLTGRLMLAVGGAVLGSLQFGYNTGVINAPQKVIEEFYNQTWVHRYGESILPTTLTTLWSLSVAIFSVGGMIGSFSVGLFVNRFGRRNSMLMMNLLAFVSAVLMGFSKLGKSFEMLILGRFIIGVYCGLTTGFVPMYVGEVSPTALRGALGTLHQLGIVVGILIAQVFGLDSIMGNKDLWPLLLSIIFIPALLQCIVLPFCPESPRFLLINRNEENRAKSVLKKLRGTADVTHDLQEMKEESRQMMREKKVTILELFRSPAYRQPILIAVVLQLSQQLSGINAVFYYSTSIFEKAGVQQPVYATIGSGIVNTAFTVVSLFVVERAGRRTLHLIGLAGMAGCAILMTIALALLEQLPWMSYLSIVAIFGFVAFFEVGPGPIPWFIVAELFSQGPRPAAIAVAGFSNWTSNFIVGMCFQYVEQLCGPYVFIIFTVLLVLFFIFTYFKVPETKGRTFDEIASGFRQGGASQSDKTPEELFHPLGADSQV

For `Cc1ccc2nc(-c3ccc(C(=O)NC4CCN(Cc5ccccc5)CC4)s3)[nH]c2c1`, the inhibition (in general, the drop in the measured response relative to a control, in per cent) was -1.39% in experiment [1], 1.8% in experiment [2] and 1.22% in experiment [3].

For `O=S(=O)(c1cc2ccccc2s1)N(CCC(O)(C(F)(F)F)C(F)(F)F)Cc1cccc(O)c1`, the figures for the inhibition in experiment [1], in experiment [2] and in experiment [3] were -0.29%, -1.09% and 1.75%, respectively.

`COc1ccc(Cc2c(N)nc3nc(N)nc(N)c3c2C)cc1`: the inhibition turned out to be 1.48% in experiment [1], 3.73% in experiment [2] and 3.1% in experiment [3].

As for `Cc1cc(N(CCCN(C)C)Cc2cc(F)cc(F)c2)nc(Nc2ccc(Cl)cc2)n1`, the inhibition in experiment [1] is -0.3%; in experiment [2] it was 0.46%; in experiment [3] it was 1.83%.

`O=C(Cc1ccc(NC(=O)c2ccc(O)c(-c3ccc(Cl)c(Cl)c3)c2)cc1)NCCN1CCOCC1`: the inhibition in experiment [1] was -2.69%; in experiment [2] it was -1.17%; in experiment [3], -1.61%.

For the compound `Cc1cc(NCCC(=O)Nc2ccccc2)nc(NCCc2ccc(F)cc2)n1`, the inhibition in experiment [1] turned out to be 3.19%; in experiment [2], 3.34%; in experiment [3], 1.6%.

As to `COc1ccccc1Oc1c(N(C)S(=O)(=O)c2ccc(C(C)C)cc2)nc(C(F)(F)F)nc1N(C)S(=O)(=O)c1ccc(C(C)C)cc1`, the results for the inhibition in experiment [1], in experiment [2] and in experiment [3] were 0.63%, 1.97% and 1%, respectively.

Take `COc1cccc2cc(C(=O)N[C@@H](CC(C)C)C(=O)N[C@H](C=NN3CCCC3=O)Cc3ccccc3)oc12`: the figures for the inhibition in experiment [1], in experiment [2] and in experiment [3] were 2.46%, 5.52% and 2.7%, respectively.

On to `CCC(C)NS(=O)(=O)c1ccc2nc(Nc3ccc(C)cc3)n(C3CCCCC3C)c2c1` (stereo unspecified), for which the results for the inhibition in experiment [1], in experiment [2] and in experiment [3] were 4.96%, 3.92% and 2.03%, respectively.

As to `CC(CCc1ccccc1)NCC(O)c1cccc(C(F)(F)F)c1` (stereo unspecified), the inhibition in experiment [1] worked out at 5.1%; in experiment [2], 5.17%; in experiment [3] it was 3.76%.

With `O=C(NCc1ccc(Cl)c(Cl)c1)c1ccc(C2CCN(Cc3ccc4[nH]cnc4c3)CC2)cc1`, the results for the inhibition in experiment [1], in experiment [2] and in experiment [3] were 2.71%, 1.42% and 0.28%, respectively.

Take `COC(=O)c1cccc(CNCc2ccc(-c3ccc(-c4nc5ccccc5[nH]4)s3)cc2)c1`: the inhibition came out at 9.31% in experiment [1], 9.04% in experiment [2] and 9.28% in experiment [3].
